Structures are written as SMILES. Activity calls are given as the source filed them. Calls come from the whole dose curve; as a rule, active = well fitted curve in the direction sought with a large enough effect in the repeat runs; inconclusive = weak or mixed curves; inactive = flat fitted curve, though single readings scatter.

This experiment in a line: qHTS assay to test for compound auto fluorescence at 535 nm (green) in HEK293 cell free culture (AID 720682). The settings on record: cell-free medium, green autofluorescence 485/535 nm; series mostly up to 91.3 µM. The text has this: U.S. Tox21 Program National Center for Advancing Translational Sciences [NCATS] NIH Chemical Genomics Center [NCGC] U.S. Environmental Protection Agency [EPA] National Institutes of Environmental Health Sciences [NIEHS] National Toxicology Program [NTP] U.S. Food and Drug Administration [FDA] Tox21 Assay Overview: Compound auto fluorescence often interferes with screening of the compound library against various biological targets and signaling pathways. Some of these compounds may have fluorophoric properties. Such properties may interfere with the assay outputs resulting in false positives and/or negatives. To decrease such complications and ensure the compound activities are relevant in terms of biological response, the Tox21 10K compound library was screened for auto fluorescence. From the fluorophores used as reporter signals in our screening assays, the auto fluorescence equivalencies of compounds against three fluorophores have been evaluated: Triamterene, Fluorescein and Rose Bengal sodium for blue, green and red fluorescence, respectively. The fluorescence intensities were measured using Excitation/Emission wavelengths at 405/460nm, 485/535nm and 540/590nm for blue, green and red labels, respectively. This assay includes the green fluorescence data.
Tox21 Assay Protocol Summary: 5 uL of culture medium (DMEM containing 10% FBS) per well was dispensed into black wall/clear bottom 1536-well plates using a Multidrop Combi Dispenser (ThermoFisher Scientific, Waltham, MA). After 23 nL compound or DMSO vehicle was transferred into assay plate by a pintool work station (Kalypsys, San Diego, CA), fluorescence intensities in the assay plates were measured by an Envision (PerkinElmer, Shelton, CT) plate reader using three labels for measuring blue, green and red fluorescence at […] 460, 535 and 590nm respectively.
In the case of `O=C(NC(=O)c1c(F)cccc1F)Nc1cc(Cl)c(OC(F)(F)C(F)C(F)(F)F)cc1Cl` (stereo not given), the call was inactive. The same measure for `NCC(O)c1ccc(O)cc1` (stereo not given): “inactive”; for `CC(C)C1(C)N=C(c2nc3ccccc3cc2C(=O)O)NC1=O` (stereo not given): “inactive”; for `CC(C#N)CCC#N` (stereo not given): “inactive”. For the compound `CC(C)(C)OOC(C)(C)C`, the call was inactive. For `CC(C)(Cl)Cl`, the outcome was inactive. The same measure for `CC(=O)C=C(C)C`: “inactive”; for `Cc1[nH]c(=O)n(C(C)(C)C)c(=O)c1Cl`: “inactive”; for `CCNc1nc(NC(C)C)nc(SC)n1`: “inactive”. The entry for `O=NN1CCCC1` is “inactive”. Regarding `Nc1ccc(Cc2ccc(N)cc2)cc1`, the outcome was inactive. The same measure for `Cc1cc(Cl)ccc1O`: “inactive”; for `Nc1ccc(Oc2ccc(N)cc2)cc1`: “inactive”; for `CC(C)(C)C(O)(CCc1ccc(Cl)cc1)Cn1cncn1` (stereo not given): “inactive”.

Regarding `CON(C)C(=O)Nc1ccc(Cl)c(Cl)c1`, the call was inactive. As to `ClCc1cccnc1`, the outcome was inactive. The entry for `CCN(CC)CCO` is “inactive”. For the compound `c1ccc(OP(Oc2ccccc2)Oc2ccccc2)cc1`, the call was inactive.

For `CCNc1nc(NC(C)(C)C)nc(SC)n1`, the result was inactive. The same measure for `CCCCOC(=O)c1ccccc1C(=O)OCCCC`: “inactive”; for `CCOC(=O)c1ccccc1C(=O)OCC`: “inactive”. The entry for `O=[N+]([O-])c1ccc([As](=O)(O)O)cc1` is “inactive”; for `Clc1cccc(Cl)c1Cl` it is “inactive”. Turning to `COC(=O)c1ccccc1N`, the compound was called inactive. The entry for `CC(NC(C)(C)C)C(=O)c1cccc(Cl)c1` (stereo not given) is “inactive”. The same measure for `[N-]=[N+]=[N-]`: “inactive”; for `CCCN(CCC)c1c([N+](=O)[O-])cc(C(F)(F)F)cc1[N+](=O)[O-]`: “inactive”. The entry for `O=c1n(Cl)c(=O)n(Cl)c(=O)n1Cl` is “inactive”. As to `CCN(CC)c1ccccc1`, the compound was classed as inactive. The entry for `OC(O)C(Cl)(Cl)Cl` is “inactive”. The entry for `O=[N+]([O-])c1ccc(Oc2ccc(Cl)cc2Cl)cc1` is “inactive”; for `O=C(O)c1ccccn1` it is “inactive”; for `[O-][Cl+2]([O-])O` it is “inactive”. On to `Cc1ccc(N)cc1Cl`, for which the compound was classed as inactive.

For `C#CCN(C)[C@H](C)Cc1ccccc1`, the compound was called inactive.

Consider `O=NN1CCCCCCC1`, for which the outcome was inactive. `O=[N+]([O-])c1ccccc1`: the outcome was inactive.

With `CC(C)N1C(=O)c2ccccc2NS1(=O)=O`, the compound was called inactive. Consider `CC(Br)C(=O)O` (stereo not given), for which the call was inactive. The entry for `CC(C)OC(=O)Nc1ccccc1` is “inactive”.

Values taken from PubChem BioAssay (Tox21).
